Calls of active or inactive are those of the source.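 The calls were made as follows: active = dose fit with top-dose inhibition above 36% and EC50 error under a fifth of EC50, and EC50 under 30 µM; inactive = the rest.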
These compounds were tested against Integrin alpha-4 (Homo sapiens) (UniProt P13612) (assay: inhibitors of fluorescent LDV binding to VLA-4 – cell-based, plate-based, flow cytometry, set 2, orthogonal assay, dose response (AID 588446)). Conditions: cells, LDV-FITC binding displacement; series mostly up to 66.7 µM.
Integrin alpha-4 (Homo sapiens), sequence (P13612 whole entry, looked up): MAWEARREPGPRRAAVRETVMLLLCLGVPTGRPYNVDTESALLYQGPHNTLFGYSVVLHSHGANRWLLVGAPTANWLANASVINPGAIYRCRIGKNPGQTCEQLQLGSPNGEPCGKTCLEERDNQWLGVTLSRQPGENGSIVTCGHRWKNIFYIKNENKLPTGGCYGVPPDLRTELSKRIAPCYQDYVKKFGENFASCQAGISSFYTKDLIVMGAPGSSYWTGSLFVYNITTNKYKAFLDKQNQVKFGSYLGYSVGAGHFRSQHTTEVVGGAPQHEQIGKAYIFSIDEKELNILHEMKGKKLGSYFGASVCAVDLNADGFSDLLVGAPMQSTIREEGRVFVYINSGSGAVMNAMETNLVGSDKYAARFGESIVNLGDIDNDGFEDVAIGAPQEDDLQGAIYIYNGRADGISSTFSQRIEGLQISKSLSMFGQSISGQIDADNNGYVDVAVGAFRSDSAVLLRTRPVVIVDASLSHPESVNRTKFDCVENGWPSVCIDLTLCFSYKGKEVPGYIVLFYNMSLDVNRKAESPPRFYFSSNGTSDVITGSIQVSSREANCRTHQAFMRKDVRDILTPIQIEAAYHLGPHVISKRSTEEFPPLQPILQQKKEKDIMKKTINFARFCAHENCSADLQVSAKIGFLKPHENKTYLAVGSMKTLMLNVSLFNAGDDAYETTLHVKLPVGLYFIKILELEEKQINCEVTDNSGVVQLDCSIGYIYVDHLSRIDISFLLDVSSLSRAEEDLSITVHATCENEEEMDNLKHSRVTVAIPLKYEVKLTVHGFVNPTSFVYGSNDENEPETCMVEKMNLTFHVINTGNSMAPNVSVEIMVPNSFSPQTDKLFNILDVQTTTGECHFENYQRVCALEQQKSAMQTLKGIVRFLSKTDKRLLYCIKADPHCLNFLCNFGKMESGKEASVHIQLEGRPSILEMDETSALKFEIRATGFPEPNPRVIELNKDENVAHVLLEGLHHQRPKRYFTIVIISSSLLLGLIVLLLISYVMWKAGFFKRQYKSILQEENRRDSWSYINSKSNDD

outcome, inactive:
Cc1oc(-c2cccs2)nc1CN1C(=O)C2CC=CCC2C1=O (stereo not given)
COc1ccccc1Cn1c(C2CC(=O)N(C)C2)nc2ccccc21 (stereo not given)
Cc1nc(C)c(C(=O)N2CCCC2c2nc3ccccc3s2)s1 (stereo not given)
CN1CC(c2nc3ccccc3n2CCOc2ccccc2)CC1=O (stereo not given)
COc1ccccc1N1CCN(CC(=O)c2ccc(F)cc2)CC1
CSc1ccccc1OCc1cc(C(=O)N2CCCC2)no1
O=C(c1ccc(OCCN2CCCCC2)cc1)c1c(-c2ccc(O)cc2)sc2cc(O)ccc12
COCCn1c(C2CC(=O)N(Cc3ccco3)C2)nc2ccccc21 (stereo not given)
COc1cc(OCc2ccccc2)ccc1CN1CCN(C)CC1
Cc1nc2ccccc2n1CCc1noc(COc2ccccc2)n1
CCOCCn1c(C2CC(=O)N(c3ccccc3)C2)nc2ccccc21 (stereo not given)
CCn1c(C2CC(=O)N(c3ccccc3OC)C2)nc2ccccc21 (stereo not given)
CCN1CC(c2nc3ccccc3n2CCOc2ccccc2)CC1=O (stereo not given)
CCOc1ccccc1N1CC(c2nc3ccccc3n2C)CC1=O (stereo not given)
CN(Cc1ccco1)C(=O)c1ccc(-n2cnc3ccccc32)cc1
COc1ccc(-c2nn(Cc3ccccc3)cc2C(=O)N2CCC2)cc1
CCN1CC(c2nc3ccccc3n2Cc2ccccc2)CC1=O (stereo not given)
COCCn1c(C2CC(=O)N(c3cccc(C)c3)C2)nc2ccccc21 (stereo not given)
CC(=O)N(C)Cc1nc2ccccc2n1CCOc1ccc(C)cc1
Cc1cc(C(=O)N2CCCC2c2nc3ccccc3s2)on1 (stereo not given)

Source: PubChem BioAssay AID588446 (NMMLSC, 2011)
